# Assay results published in ChEMBL document CHEMBL3988442, “University of Dundee, Small-Polar-MMV Screening Library” (2021).
# Screen size: about 66,000 compounds; about 960 (1.5%) showed an effect of 50% or more. What follows is part of a selection rich in strong results, with near analogues and random picks from the rest.
# Tested on: Trypanosoma brucei
# Assay: Trypanosoma brucei 72 hour study
# Assay type: functional, organism-based
# Parameters: scale not given: in the data most compounds retested in dose-response had high values
smiles,measurement,setting,value
Cc1ccc(C)c(N2CCN(CC3(O)CCNC3)CC2)c1 (stereo unspecified),Percent Effect,"30 µM, 30.03 µM",106.8%
CCOc1ccccc1N1CCN(CC2(O)CCCNC2)CC1 (stereo unspecified),Percent Effect,"30 µM, 30.03 µM",-24.1%
Cc1ccccc1N1CCCN(CC2(O)CCCNC2)CC1 (stereo unspecified),Percent Effect,"30 µM, 30.03 µM",24.63%
Cn1cccc1C(=O)N1CCC2(CC1)CN(c1ccsc1)C(=O)CO2,Percent Effect,"30.3 µM, […]",-133.6%
COc1ccc(CN2CCO[C@H]3[C@H](OCCN4CCCC4)CC[C@@H]32)cc1.O=C(O)C(F)(F)F.O=C(O)C(F)(F)F,Percent Effect,"30.3 µM, […]",-2.76%
Cc1ncc(CN2CCc3c(nc(-c4ccccn4)[nH]c3=O)C2)n1C,Percent Effect,"30.3 µM, […]",9.769%
COc1ccc(CN2CCc3c(nc(-c4ccccn4)[nH]c3=O)C2)cc1,Percent Effect,"30.3 µM, […]",100.8%
O=c1[nH]c(-c2ccccn2)nc2c1CCN(S(=O)(=O)N1CCCC1)C2,Percent Effect,"30.3 µM, […]",16.13%
Cn1cc(CN2CCc3c(nc(-c4ccccn4)[nH]c3=O)C2)cn1,Percent Effect,"30 µM, 30.03 µM",19.69%
O=c1[nH]c(-c2ccccn2)nc2c1CCN(Cc1cccc(O)c1)C2,Percent Effect,"30.3 µM, […]",-1.061%
Cc1nn(C)cc1CN1CCc2c(nc(-c3ccccn3)[nH]c2=O)C1,Percent Effect,"30.3 µM, […]",3.808%
COc1ccccc1CN1CCc2c(nc(-c3ccccn3)[nH]c2=O)C1,Percent Effect,"30.3 µM, […]",100.6%
CCn1ncc(CN2CCc3c(nc(-c4cccnc4)[nH]c3=O)C2)c1C,Percent Effect,"30 µM, 30.03 µM",24.52%
Cn1cccc1CN1CCc2c(nc(-c3ccccn3)[nH]c2=O)C1,Percent Effect,"30.3 µM, […]",100.6%
CCN(CC)CC1CN(CCc2ccccc2)Cc2nccn2C1.O=C(O)C(F)(F)F.O=C(O)C(F)(F)F (stereo unspecified),Percent Effect,"30 µM, 30.03 µM",-28.98%
CC(C)c1nn(C)c(N(C)C)c1CNCCC(=O)NC1CCCCC1,Percent Effect,"30.3 µM, […]",-9.322%
Cc1cccc(CN2C(=O)CCC23CCN(Cc2cccn2C)CC3)n1.O=C(O)C(F)(F)F.O=C(O)C(F)(F)F,Percent Effect,"30.3 µM, […]",-13.68%
Cl.O=C(CCC1CCCC1)NCCn1nc(C2CCNC2)c2cccnc21 (stereo unspecified),Percent Effect,"30 µM, 30.03 µM",11.21%
CN(C)c1ncc(-c2ccc(C(N)=O)cc2)c(C2CCNC2)n1.Cl (stereo unspecified),Percent Effect,"30.3 µM, […]",3.717%
C[C@@H]1CN(C2CCCCC2)CC[C@@]1(O)C1CCOCC1,Percent Effect,"30 µM, 30.03 µM",-20.03%
c1cc(-c2nc3c(c(NCCn4ccnn4)n2)CCNCC3)ccn1,Percent Effect,"30 µM, 30.03 µM",-15.86%
CC(Nc1nc(-c2ccncc2)nc2c1CCNC2)c1ccccc1 (stereo unspecified),Percent Effect,"30 µM, 30.03 µM",-57.19%
CCOCCNc1nc(-c2ccncc2)nc2c1CCNCC2,Percent Effect,"30.3 µM, […]",-307.1%
Cl.NC1CCc2nc(-c3ccncc3)nc(Nc3cccc(F)c3)c2C1 (stereo unspecified),Percent Effect,"30.3 µM, […]",99.62%
O=C(Nc1cccc(F)c1)NC1CCN(Cc2ccncc2)CC1,Percent Effect,"30.3 µM, […]",-25.17%
CS(=O)(=O)NCc1ncn2c1CN(Cc1cccs1)CCC2.O=C(O)C(F)(F)F.O=C(O)C(F)(F)F,Percent Effect,"30 µM, 30.03 µM",32.32%
Cc1c(C(=O)NCCC(=O)N2CCOCC2)sc2ccc(F)cc12,Percent Effect,"30 µM, 30.03 µM",-29.66%
CN1C[C@]2(CC[C@@H](C(=O)O)CC2)Oc2ccccc2C1=O,Percent Effect,"30.3 µM, […]",-13.61%
C[C@@H]1CN(C(=O)c2cccs2)C[C@]12CCN(CCN(C)C)C2=O.O=C(O)C(F)(F)F,Percent Effect,"30.3 µM, […]",-25.2%
c1nc2n(c1CN1CCCC1)CCN(C1CCOCC1)CC2,Percent Effect,"30 µM, 30.03 µM",51.58%
O=C(O)C(F)(F)F.O=C(O)C(F)(F)F.c1nc2n(c1CN1CCCCC1)CCN(C1CCOC1)CC2 (stereo unspecified),Percent Effect,"30 µM, 30.03 µM",-102.4%
c1nc2n(c1CN1CCOCC1)CCN(C1CCOC1)CC2 (stereo unspecified),Percent Effect,"30 µM, 30.03 µM",-183.8%
Cl.O=C(NCCO)C1(Cc2ccccc2-c2cccnc2)CCOCC1,Percent Effect,"30.3 µM, […]",-4.855%
COC1COC2(CCN(Cc3ccc4c(c3)OCO4)CC2)C1.O=C(O)C(F)(F)F (stereo unspecified),Percent Effect,"30.3 µM, […]",-15.29%
Br.Cc1ncc(C(=O)N2CCOC(C(=O)N3CCCCCC3)C2)c(C)n1 (stereo unspecified),Percent Effect,"30.3 µM, […]",-22.96%
O=C(NCCCN1CCCCC1)c1ccc(-n2ccc3ccccc32)s1,Percent Effect,"30 µM, 30.03 µM",80.76%
Cn1ccc2c(C(=O)NCCCN3CCCC3)cccc21,Percent Effect,"30 µM, 30.03 µM",-4.832%
O=C(NCCCN1CCOCC1)c1ccc(-n2ccc3ccccc32)s1,Percent Effect,"30 µM, 30.03 µM",-4.421%
O=C(NCCN1CCOCC1)c1ccc(-n2ccc3ccccc32)s1,Percent Effect,"30 µM, 30.03 µM",63.33%
CCN(CC)CCNC(=O)c1ccc(-n2ccc3ccccc32)s1,Percent Effect,"30 µM, 30.03 µM",-12.39%
O=C(NCCCN1CCCC1=O)c1ccc(-n2ccc3ccccc32)s1,Percent Effect,"30 µM, 30.03 µM",23.58%
COc1cc(Oc2cnc3ccccc3n2)ccc1CN1CCCC1,Percent Effect,"30 µM, 30.03 µM",-18.27%
CC1CCCCN1C(=O)c1n[nH]c(=O)c2ccccc12 (stereo unspecified),Percent Effect,"30.3 µM, […]",-7.93%
Cn1nnc2c1CCN(Cc1ccncc1)C2COCC1CC1.O=C(O)C(F)(F)F.O=C(O)C(F)(F)F (stereo unspecified),Percent Effect,"30 µM, 30.03 µM",49.24%
CCOCc1ccccc1NC(=O)NCC(C)(O)c1cccs1 (stereo unspecified),Percent Effect,"30 µM, 30.03 µM",-46.58%
CCOCc1ccccc1NC(=O)NCC(C)(O)c1ccsc1 (stereo unspecified),Percent Effect,"30 µM, 30.03 µM",56.33%
CCOCc1ccccc1NC(=O)NCC(C)(O)c1cc(C)oc1C (stereo unspecified),Percent Effect,"30 µM, 30.03 µM",-15.34%
Cc1nonc1CN(C)c1nc(-c2ccco2)nc2c1CCN(C)CC2,Percent Effect,"30 µM, 30.03 µM",-56.96%
O=C(NCCc1coc(-c2ccc(F)cc2)n1)NC1CCC(O)CC1 (stereo unspecified),Percent Effect,"30 µM, 30.03 µM",-16.25%
O=C(NCCc1coc(-c2ccccc2)n1)NC1CC1,Percent Effect,10 µM,101.4%
same,Percent Effect,"30.3 µM, […]",100%
Cc1ccc(-c2nc(CCNC(=O)NC3CCN(C)CC3)co2)cc1,Percent Effect,"30 µM, 30.03 µM",6.387%
COc1ccc(-c2nc(CCNC(=O)NC3CCC(O)CC3)co2)cc1 (stereo unspecified),Percent Effect,"30 µM, 30.03 µM",-54.4%
O=C(NCCc1coc(-c2ccc(F)cc2)n1)NC1CC1,Percent Effect,10 µM,99.81%
same,Percent Effect,"30.3 µM, […]",99.45%
Cc1ccc(-c2nc(CCNC(=O)NC3CCC(O)CC3)co2)cc1 (stereo unspecified),Percent Effect,10 µM,-4.374%
same,Percent Effect,"30.3 µM, […]",17.54%
CO[C@@H]1CN(c2ccccc2)S(=O)(=O)[C@@]12CCN(C(=O)N(C)C)C2,Percent Effect,"30.3 µM, […]",5.082%
O=C1C[C@H]2CC[C@@H](CN1)N2C(=O)CCc1ccsc1,Percent Effect,"30.3 µM, […]",5.085%
CCc1n[nH]c(C2CN(C(=O)c3ncoc3C(C)C)CCO2)n1 (stereo unspecified),Percent Effect,"30.3 µM, […]",10.22%
Cc1sc2nc(CCN)nc(N(C)CCCC3CCCO3)c2c1C (stereo unspecified),Percent Effect,"30 µM, 30.03 µM",73.15%
COCCN(Cc1cccs1)c1nc(CCN)nc2ccccc12,Percent Effect,"30 µM, 30.03 µM",3.665%
Cc1sc2nc(CCN)nc(N(CCN(C)C)CC3CCCO3)c2c1C (stereo unspecified),Percent Effect,"30 µM, 30.03 µM",33.05%
COCCN(CC1CC1)c1nc(CCN)nc2ccccc12,Percent Effect,"30 µM, 30.03 µM",27.63%
COCCN(CC1CC1)c1nc(CCN)nc2sc(C)c(C)c12,Percent Effect,"30 µM, 30.03 µM",105.1%
CCN(CCN(C)C)c1nc(CCN)nc2sc(C)c(C)c12,Percent Effect,"30 µM, 30.03 µM",-19.52%
